The record followed here is PubChem BioAssay AID686978 (National Center for Advancing Translational Sciences (NCATS), 2013).

In all, about 420,000 compounds went through this assay and about 64,000 (15%) were called active. Not shown: some 27% with an inconclusive outcome. A selection follows. A number with no mark means an inactive call. Calls come from the whole dose curve; as a rule, active = well fitted inhibition curve with a large enough effect; inconclusive = small, poorly fitted or top-dose-only effect; inactive = flat fitted curve, though single readings scatter.
% is set by controls: 0 for no effect and ±100 for the full control effect; potency is the fitted concentration of half-maximal effect.

The experiment is described as follows: qHTS for Inhibitors of human tyrosyl-DNA phosphodiesterase 1 (TDP1): qHTS in cells in absence of CPT. Note: nearly all actives have a fitted effect of over 55% in size. To be noted: DT40 Tdp1-/- hTDP1 cells, no CPT, ATP luminescence, 48 h; activity change, negative = growth inhibition: at 46.2 µM (top of the series). In short, it runs like this: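 Growth of hTDP1-complemented DT40 Tdp1-knockout cells is measured by ATP luminescence after at least 48 hr compound exposure at 37 °C, with DMSO substituting for the 20 nM CPT used in the parallel screen.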
(qHTS replaces the single test concentration by a dilution series.)
For the compound `COc1ccc(Br)cc1/C=N/Nc1ccc(Cl)c(C(=O)O)c1`, the “activity change, negative = growth inhibition” value was -11.1%. Still for that read-out and setting: then `O=C(COc1cc2oc(=O)c3c(c2cc1Cl)CCC3)NCCCN1CCOCC1`, with 1.09%. For the compound `O=C1CCCN1C(=O)COc1ccc([N+](=O)[O-])cc1`, the “activity change, negative = growth inhibition” value was -7.57%.

In the case of `Cc1c(/C=N\NC(=O)c2cc3ccccc3o2)c2ccccc2n1C`, the Potency is 3.66 µM (active). Turning to `COC(=O)c1ccccc1Sc1c(/C=N/OCc2ccc(Cl)cc2)c(C(F)(F)F)nn1C`, the Potency was 20.6 µM (active). In the case of `CN1CCN(c2ccncc2S(=O)(=O)N2CCCC2)CC1`, the “activity change, negative = growth inhibition” value was 16.7%. The same measure, in the same setting: as for `O=C1NCCn2nc3ccccc3c21`, the figure is 0.602%; as for `CC(=O)Oc1cccc(N2C(=O)C3CC=C(Cl)CC3C2=O)c1` (stereo unspecified), -2.61%; as for `O=C(COC(=O)c1ncc(Cl)c(Cl)c1Cl)NCc1ccccc1`, 2.04%.

Consider `COC(=O)c1sccc1-n1cccc1C(=O)C(=O)N1CCCCC1`, for which the “activity change, negative = growth inhibition” value is -10.5%. Turning to `COc1ccc(S(=O)(=O)NCC(c2ccc(C)cc2)N2CCN(C)CC2)cc1OC` (stereo unspecified), the “activity change, negative = growth inhibition” value was -15.7%. Consider `Cc1ccc(NS(=O)(=O)c2ccc(C)c(NC(=O)COc3ccc4ccccc4c3)c2)c(C)c1`, for which the Potency was 16.4 µM (active). In the case of `CCC1C(C#N)=C(SC)NC2=C1C(=O)CC(C)(C)C2` (stereo unspecified), the “activity change, negative = growth inhibition” value was -24.4%. Consider `CCOc1cccc(CC(=O)N2CCc3c([nH]c4ccccc34)C2c2ccc(F)cc2)c1OCC` (stereo unspecified), for which the Potency is 25.9 µM (active). As for `COc1ccc(CN(C)C(=O)Cc2c[nH]c3ccccc23)c(OC)c1OC`, the “activity change, negative = growth inhibition” value was -23.1%. Still for that read-out and setting: as for `CCOC(=O)c1c(S(=O)(=O)N2CCCC(C(=O)NCc3cccc(C)c3)C2)c(C)n(C)c1C` (stereo unspecified), the figure is -4.19%; as for `CN(C)c1cc(N)c2ccccc2n1` (tested in a mixture with another compound), -26.8%; as for `CC(=O)c1nn(-c2ccc(C)cc2)cc1C(=O)c1cccc(Br)c1`, -28.5%.

For `O=C(c1ccccn1)c1ncc(C(F)(F)F)cc1Cl`, the “activity change, negative = growth inhibition” value was 0.458%. Still for that read-out and setting: as for `N/C(Cc1ccc([N+](=O)[O-])cc1)=N\OC(=O)C1CCCCC1`, the figure is -0.701%; as for `C/C(=N\NC(=O)Cc1ccc(Br)cc1)c1cccnc1`, 6%. As to `COCCN(C(=O)CCC(=O)Nc1nccs1)C(C(=O)NC(C)(C)C)c1ccc(Cl)cc1` (stereo unspecified), the “activity change, negative = growth inhibition” value was -20.2%. The same measure, in the same setting: then `Cc1cccc(C)c1NC(=O)C1(N(C(=O)c2ccccn2)c2ccc(O)cc2)CCCCC1`, with 3.63%; and `O=C(NCCc1ccccc1)C(=O)NCC1OCCN1S(=O)(=O)c1cccs1` (stereo unspecified), with -12%; and `Cc1ccc(S(=O)(=O)N2CCN(C(=O)c3ccc(-n4cncn4)c([N+](=O)[O-])c3)CC2)cc1`, with -29.7%. For `COCCN(CCOC)c1nc(N)c2c(N)nc3c(c2c1C#N)CC(=O)N3Cc1ccc(Cl)cc1`, the “activity change, negative = growth inhibition” value was -26.2%.

On to `O=C(COC(=O)c1c(Cl)cccc1Cl)Nc1cccc(S(=O)(=O)NC2=NCCCCC2)c1`, for which the “activity change, negative = growth inhibition” value was 13.1%. For the compound `CCOC(=O)c1c(C)[nH]c(C(=O)OCC(=O)N2CCCC2=O)c1C`, the “activity change, negative = growth inhibition” value is -12.8%. Same read-out and setting: as for `CCCCCCOC(=O)NCC(O)c1ccccc1` (stereo unspecified), the figure is -20.7%; as for `Cc1nc2ccc(S(=O)(=O)NC(C(=O)N3CCCCCC3)C(C)C)cc2s1` (stereo unspecified), -16.1%. The same measure, in the same setting: then `COc1ccc(OCC(=O)NCCc2ccc(S(N)(=O)=O)cc2)cc1`, with 0.22%. Regarding `COc1cccc2sc(NNC(=O)c3nc4ccccc4s3)nc12`, the Potency was 6.51 µM (active). For the compound `O=C(NNC(=O)c1cccc(S(=O)(=O)Nc2ccc(Cl)cc2)c1)c1ccc(=O)[nH]c1`, the “activity change, negative = growth inhibition” value is 27.3%. The same measure, in the same setting: as for `Cc1cccc(C)c1OCCN1CCOCC1`, the figure is -24.1%.

Consider `COCOc1cccc(CN2CCC(C)(Oc3ccc(SC)cc3)C2)c1` (stereo unspecified), for which the Potency was 10.3 µM (active).

Take `Cc1nnc(C)n1/N=C/c1ccc(C(C)C)cc1`: the “activity change, negative = growth inhibition” value is -3.59%.

Take `COc1cccc(Cn2c(SCc3ccc(C(=O)N4CCCCC4)cc3)nc3ccncc32)c1`: the Potency was 20.6 µM (active).

For `CC(C)C1CC2=C(C(=O)OC(C)(C)O2)C(c2ccc(F)cc2)O1` (stereo unspecified), the “activity change, negative = growth inhibition” value is -0.527%. Turning to `O=C(c1ccccc1)N1CCN(c2cc(-c3ccccc3)nc3cc(-c4cccc(Cl)c4)nn23)CC1`, the Potency was 14.6 µM (active). Turning to `Cc1cccc(NC(=O)C2CC(=O)OC23CCCC3)c1` (stereo unspecified), the “activity change, negative = growth inhibition” value was 15.3%. On to `O=C(NCc1nnc(SCC(=O)N2CCCCCC2)o1)c1ccc(F)cc1`, for which the “activity change, negative = growth inhibition” value was -8.37%. Still for that read-out and setting: as for `Cc1ccc(NC(=O)C(=O)NCc2ccco2)c(C)c1`, the figure is -25.9%; as for `O=C(COC(=O)c1ccc([N+](=O)[O-])cc1Cl)NC(=O)c1ccccc1`, -7.52%; as for `O=C(c1ccc(OC2CCN(Cc3ccccn3)CC2)cc1)N1CCCCCC1`, -20%.

In the case of `O=C(NC1=NCCS1)[C@H](Cc1ccccc1)N1C(=O)c2ccccc2C1=O`, the “activity change, negative = growth inhibition” value is -17.9%.

Take `CCOC(=O)[C@]12CCCC=C1N(Cc1ccc(Cl)cc1Cl)C(=O)[C@H](CC(=O)N1CCCCC1)C2`: the Potency is 23.1 µM (active).

As for `Cc1cn(C)c(=O)n(C)c1=O`, the “activity change, negative = growth inhibition” value is 12.7%. Consider `O=C(NCc1ccccc1)C(c1cccnc1)N(C(=O)c1csnn1)c1ccc(F)cc1` (stereo unspecified), for which the “activity change, negative = growth inhibition” value is -2.72%. Same read-out and setting: as for `Cc1cc2cc(CNC(=O)c3ccc(S(=O)(=O)N4CCOCC4)cc3)ccc2[nH]1`, the figure is -11.8%.

On to `Cc1cccc(OCCSc2nc3ccccc3n2CC(=O)N2CCCCC2)c1C`, for which the Potency is 23.1 µM (active).

Turning to `CC(=O)Nc1ccc(OCC(O)CN2CCN(c3ccccc3Cl)CC2)cc1` (stereo unspecified), the “activity change, negative = growth inhibition” value is -24.4%. Regarding `Cc1ccc(S(=O)(=O)CCC(=O)OCC(=O)N(C)C2CCS(=O)(=O)C2)cc1` (stereo unspecified), the “activity change, negative = growth inhibition” value was -9.23%.

`Cn1nnnc1SCC(=O)Nc1ccccc1C(=O)NC1CC1`: the “activity change, negative = growth inhibition” value was 9.22%.

`COc1ccc(NC(=O)CSc2nnc(C3CC3)n2C)cc1S(=O)(=O)N1CCCCC1`: the “activity change, negative = growth inhibition” value is 19.6%. For `CC1CCCCN1Cc1c(O)ccc2c(=O)c(-c3cccc(Cl)c3)c(C(F)(F)F)oc12` (stereo unspecified), the “activity change, negative = growth inhibition” value is -9.1%. Turning to `O=C(Nc1ccc(N2C(=O)c3cccc4cccc(c34)C2=O)cc1)c1ccc(N2CCCCC2)c([N+](=O)[O-])c1`, the Potency is 7.31 µM (active).
